# Measured values as given in the supplement of paper PMC12297408.
# Counter-ions that a name gives are not always drawn.
# System: Plasmodium falciparum NF54/iGP1_RE9H ulg8 stage V gametocytes
# Test: gametocyte viability (luciferase signal relative to DMSO control) (% of DMSO control); higher = less gametocytocidal activity, active = 50 or less
# Conditions: concentration: 1 µM; exposure time: 72 h
# Procedure: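 Synchronous P. falciparum NF54/iGP1_RE9H ulg8 mature stage V gametocytes (day 12) were exposed to Cayman Epigenetics Screening Library compounds at 10 µM or 1 µM for 72 h at 37 °C. Viability was read as RE9H luciferase bioluminescence, normalised to DMSO plate controls (100%); 50 µM methylene blue was the positive control.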
row,Compound,gametocyte viability
1,N[C@@H]1C[C@H]1c1ccccc1 [Tranylcypromine (hydrochloride)],91.7 (inactive)
2,COc1cc(C(=O)N2CC[C@@H](O)[C@@H](N)C2)cc2nc(-c3cc4ccccc4n3CC3CC3)n(C)c12 [GSK484 (hydrochloride)],94.7 (inactive)
3,C[S+]([O-])CCCCN=C=S (centres undefined) [Sulforaphane],99.8 (inactive)
4,CC1=CC(=O)c2c(O)cccc2C1=O [Plumbagin],71.2 (inactive)
5,Cc1sc2c(c1C)C(c1ccc(Cl)cc1)=N[C@@H](CC(N)=O)c1nnc(C)n1-2,90.9 (inactive)
6,"Cc1sc2c(c1C)C(c1ccc(Cl)cc1)=NC(CC(=O)O)c1nnc(C)n1-2 (single isomer, unassigned; (+)) [(+)-JQ1 (free acid)]",85.8 (inactive)
7,CN(C)NC(=O)CCC(=O)O [Daminozide],95.2 (inactive)

# Same assay, conditions: concentration: 10 µM; exposure time: 72 h
row,Compound,gametocyte viability
1,N[C@@H]1C[C@H]1c1ccccc1 [Tranylcypromine (hydrochloride)],91.4 (inactive)
2,COc1cc(C(=O)N2CC[C@@H](O)[C@@H](N)C2)cc2nc(-c3cc4ccccc4n3CC3CC3)n(C)c12 [GSK484 (hydrochloride)],41.8 (active)
3,C[S+]([O-])CCCCN=C=S (centres undefined) [Sulforaphane],96.2 (inactive)
4,CC1=CC(=O)c2c(O)cccc2C1=O [Plumbagin],16.7 (active)
5,Cc1sc2c(c1C)C(c1ccc(Cl)cc1)=N[C@@H](CC(N)=O)c1nnc(C)n1-2,93.5 (inactive)
6,"Cc1sc2c(c1C)C(c1ccc(Cl)cc1)=NC(CC(=O)O)c1nnc(C)n1-2 (single isomer, unassigned; (+)) [(+)-JQ1 (free acid)]",88.2 (inactive)
7,CN(C)NC(=O)CCC(=O)O [Daminozide],88.8 (inactive)
